We go through 18 compounds from PubChem BioAssay (Tox21).

Assay [1] can be described thus: qHTS assay for small molecule agonists of the p53 signaling pathway (AID 651631; calls by dose curve; note: nearly all actives have a fitted effect of over 15% in size; note: potency is the fitted concentration of half-maximal effect). A digest of the protocol: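 Read-out is beta-lactamase FRET fluorescence measured 2 h after substrate addition at room temperature, in HCT-116 cells with a p53 response element-driven reporter exposed to compounds for 16 h at 37 °C.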
A short description of assay [2]: qHTS assay for small molecule agonists of the p53 signaling pathway - cell viability (AID 651633; calls by dose curve; note: nearly all actives have a fitted effect of over 30% in size; note: potency is the fitted concentration of half-maximal effect). A digest of the protocol: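 Viability counter-read: CellTiter-Glo luminescence (30 min, room temperature) in the same p53RE-bla plates. These plates had been exposed to compounds for 16 h at 37 C.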
In general terms: qHTS replaces the single test concentration by a dilution series.

Assay [3] is described as follows: qHTS assay for small molecules that induce genotoxicity in human embryonic kidney cells expressing luciferase-tagged ATAD5 - cell viability (AID 651634; calls by dose curve; note: nearly all actives have a fitted effect of over 25% in size; note: potency is the fitted concentration of half-maximal effect). The gist of the method:
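Quantitative high-throughput format. HEK293T cells expressing ATAD5 fused to luciferase were plated at 2,000 cells/well and treated 15.5 hr with compound versus DMSO. Viability was determined by fluorescent live-cell protease substrate, 30 min at 37C.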

Assay [4] is described as follows: qHTS assay for small molecule disruptors of the mitochondrial membrane potential - cell viability (AID 720634; calls by dose curve; note: nearly all actives have a fitted effect of over 20% in size; note: potency is the fitted concentration of half-maximal effect). A digest of the protocol:
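Same-well counter-screen: following the MMP dye addition, CellTiter-Glo was added to 1 hr compound-treated HepG2 cells and luminescence read after 30 min at room temperature.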

Assay [5] in a line: qHTS assay to test for compound auto fluorescence at 590 nm (red) in HepG2 cells (AID 720674). A digest of the protocol: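 1 hr compound incubation on HepG2 cells, 37 C, 5% CO2; plate read ex 540 nm / em 590 nm; intensities reported as Rose Bengal sodium equivalents.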
The nature of assay [6]: qHTS assay to test for compound auto fluorescence at 535 nm (green) in HepG2 cells (AID 720675).
A short description of assay [7]: qHTS assay to test for compound auto fluorescence at 460 nm (blue) in HEK293 cells (AID 720678). The gist of the method:
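Auto fluorescence in the blue band was quantified as triamterene equivalency. HEK293 cells were seeded at 2,000/well, dosed after a 4-5 hr attachment, and kept overnight at 37C before the 405/460 nm reading.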

Assay [8] can be described thus: qHTS assay to test for compound auto fluorescence at 590 nm (red) in HEK293 cells (AID 720679). The gist of the method: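 Autofluorescence equivalency to Rose Bengal sodium, 540/590nm, in HEK293 cells exposed overnight to 23 nL compound per well.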
A short description of assay [9]: qHTS assay for small molecule disruptors of the mitochondrial membrane potential (AID 720635). Note: potency is the fitted concentration of half-maximal effect. A digest of the protocol:
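Mitochondrial membrane potential tracked with Mito-MPS dye, red aggregates (ex 540/em 590 nm) against green monomers (ex 490/em 535 nm). Compound treatment 1 hr at 37C, dye 30 min in HepG2.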

The nature of assay [10]: qHTS assay for small molecules that induce genotoxicity in human embryonic kidney cells expressing luciferase-tagged ATAD5 (AID 651632). Note: nearly all actives have a fitted effect of over 15% in size. The gist of the method: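 Test compounds were delivered by pin tool onto HEK293T reporter cells (2,000/well) expressing ATAD5 fused to luciferase. After 16 hr at 37C, 5% CO2, Amplite was added for 30 min at room temperature and luminescence was measured.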

Inconclusive results are not listed. Calls of active or inactive are those of the source. Unless noted, calls come from the whole dose curve; as a rule, active = well fitted curve in the direction sought with a large enough effect in the repeat runs; inconclusive = weak or mixed curves; inactive = no such curve, though single readings can be large; an effect the other way counts as inactive or inconclusive.

On to `C=C1C(=C/C=C2\CCC[C@]3(C)[C@@H]([C@H](C)CCCC(C)C)CC[C@@H]23)C[C@@H](O)C[C@@H]1O`, for which the Potency in [1] was 29.8 µM (active); in assay [2], 29.8 µM (active); in assay [3] it was 23.7 µM (active). The Potency result in [4], in assay [6] and in [7] was “inactive” each time. Further, the compound was called inactive in assay [5] and in assay [8].
Consider `O=C(O)c1cc2cc(Cc3cccnc3)ccc2o1`, for which the Potency entry in assay [1], in [2], in assay [3], in assay [4], in [9] and in [6] was “inactive” throughout. Moreover, in [7], the Potency entry was “inactive”. Further, the outcome in assay [8] was inactive.
As for `CCCCCCCCCC(=O)NO`, the Potency result in assay [1], in assay [2], in assay [3], in [4], in assay [9] and in [7] was “inactive” throughout. Also, the call in assay [5] and in [8] was inactive.
Take `O=C1c2c(O)cccc2[C@H]([C@@H]2O[C@H](CO)[C@@H](O)[C@H](O)[C@H]2O)c2cc(CO)cc(O)c21`: the Potency entry in assay [1], in assay [2], in assay [3], in assay [4], in [6] and in assay [7] was “inactive” in each case. Further, the compound was classed as inactive in [5] and in assay [8].
Regarding `CC1(C)C[C@@H]1C(=O)N/C(=C\CCCCSC[C@H](N)C(=O)O)C(=O)O`, the Potency result in [1], in assay [2], in [3], in assay [4], in [9] and in [6] was “inactive” throughout. Further, the Potency result in [7] is “inactive”. Further, the call in assay [5] and in [8] was inactive.
Regarding `C/C(=C\C(=O)OCCCCCCCCC(=O)O)C[C@@H]1OC[C@H](C[C@@H]2O[C@H]2[C@@H](C)[C@H](C)O)[C@@H](O)[C@H]1O`, the Potency result in [1], in assay [2], in assay [3], in [4], in assay [9] and in assay [6] was “inactive” each time. Further, the Potency result in assay [7] was “inactive”. Also, the call in assay [5] and in assay [8] was inactive.
Take `Cc1cccc(C)c1NC(=O)C1CCCCN1C` (stereo not given): the Potency entry in assay [1], in [2], in assay [3], in [4], in assay [9] and in [6] was “inactive” each time. Further, the Potency entry in assay [7] is “inactive”. The outcome in assay [5] and in [8] was inactive.
Turning to `CO/N=C(\C(=O)N[C@@H]1C(=O)N2C(C(=O)O)=C(C[N+]3(C)CCCC3)CS[C@H]12)c1csc(N)n1`, the Potency result in [1], in [2], in assay [3], in assay [4], in assay [9] and in [6] was “inactive” throughout. In addition, in assay [7], the Potency entry is “inactive”. In addition, the compound was called inactive in [5] and in [8].
Consider `O=C(O)c1cc(=O)c2c3nc4ccccc4oc-3cc(=O)c2[nH]1`, for which the Potency entry in assay [1], in assay [2], in [3], in assay [4], in assay [6] and in [7] was “inactive” each time. For the same compound, the compound was classed as inactive in assay [5] and in assay [8].
For `CCCC(=O)c1cc(O)c(O)cc1O`, the Potency in assay [1] was 68.6 µM (active); in assay [3] it was 30.6 µM (active); in [9] it was 5.45 µM (active). In addition, the Potency result in assay [10], in [2], in [6] and in assay [7] was “inactive” each time. In [8], the outcome was inactive.
In the case of `CN=C(N)NCCC[C@H](N)C(=O)O`, the Potency result in [1], in assay [2], in assay [3], in [4], in assay [9] and in assay [6] was “inactive” in each case. The Potency result in [7] is “inactive”. Besides, the call in assay [8] was inactive.
`NCCCC(=O)O`: the Potency result in assay [1], in assay [2], in [3], in assay [4], in assay [9] and in assay [6] was “inactive” throughout. For the same compound, the Potency result in assay [7] was “inactive”. For the same compound, the compound was called inactive in [8].
On to `CC[C@@H](C(=O)[C@@H](C)[C@@H](O)[C@H](C)CCc1ccc(C)c(O)c1C(=O)O)[C@H]1O[C@](CC)([C@H]2CC[C@](O)(CC)[C@H](C)O2)C[C@@H]1C`, for which the Potency in [1] was 23.7 µM (active); in assay [2], 26.6 µM (active); in [3], 23.7 µM (active); in assay [4], 5.96 µM (active). In addition, the Potency result in assay [10] and in [7] was “inactive” throughout. In assay [8], the compound was classed as inactive.
Take `OCCCNc1ccccc1`: the Potency result in assay [1], in assay [2], in assay [3], in [4], in assay [6] and in assay [7] was “inactive” throughout. For the same compound, the outcome in assay [5] and in assay [8] was inactive.
`O=C(O)COc1ccccc1/C=N/NC(=O)c1ccncc1`: the Potency entry in [1], in assay [2], in [3], in [4], in assay [9] and in assay [6] was “inactive” each time. Moreover, the Potency result in assay [7] is “inactive”. Further, in [8], the outcome was inactive.
As to `CCOC(=O)COc1ccc2c(=O)cc(-c3ccccc3)oc2c1`, the Potency entry in [1], in assay [2], in assay [3], in [4], in assay [6] and in [7] was “inactive” in each case. For the same compound, the Potency in assay [9] is 7.5 µM (active). Moreover, the compound was called inactive in [5] and in assay [8].
In the case of `O=C(O)c1ccc(NC2OC[C@@H](O)[C@H](O)[C@H]2O)cc1` (stereo not given in full), the Potency entry in assay [1], in assay [2], in assay [3], in assay [4], in [9] and in assay [6] was “inactive” throughout. In addition, the Potency entry in [7] was “inactive”. For the same compound, the compound was called inactive in assay [5] and in assay [8].
Turning to `C[C@H](O)CN(C)C`, the Potency result in assay [1], in assay [2], in assay [3], in [4], in assay [9] and in [6] was “inactive” each time. The Potency result in [7] is “inactive”. For the same compound, the outcome in assay [5] and in assay [8] was inactive.
